A short description of test [1]: Caspase-3/7 induction in HepG2 cells by small molecules, qHTS assay (AID 1346978). Also: nearly all actives have a fitted effect of over 15% in size. An outline of the steps:
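Wild-type HepG2 cells, 2,000/well, settled 5 hr at 37 C and 5% CO2, then compound-treated for 17 hr; caspase-3/7 activity read by luminescent Caspase-Glo 3/7 after 30 min at room temperature.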
In general terms: In qHTS, concentration-response curves come from the screen itself.

The nature of test [2]: Caspase-3/7 induction in CHO-K1 cells by small molecules, qHTS cell viability counter screen (AID 1346979). Also: nearly all actives have a fitted effect of over 35% in size. Also: potency is read from the fitted curve at half-maximal effect. An outline of the steps: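 CellTiter-Fluor viability check, qHTS format: wild-type CHO-K1, 16hr compound treatment, 1hr reagent incubation, fluorescence read.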
A short description of test [3]: Caspase-3/7 induction in CHO-K1 cells by small molecules, qHTS assay (AID 1346980). Also: nearly all actives have a fitted effect of over 15% in size. An outline of the steps:
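Wild-type CHO-K1 cells exposed to compounds for 17hr at 37 C, 5% CO2. Caspase-3/7 activity then measured by Caspase-Glo 3/7 luminescence after 30min at room temperature.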

Test [4] in a line: Caspase-3/7 induction in HepG2 cells by small molecules, qHTS cell viability counter screen (AID 1346981). Also: nearly all actives have a fitted effect of over 30% in size. Also: potency is read from the fitted curve at half-maximal effect. In outline:
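Fluorescence read-out of live-cell protease activity (CellTiter-Fluor) after 1 hr with reagent. This was measured in the same wells as the caspase-3/7 luminescence, on HepG2 cells exposed to DMSO-dissolved compounds for 16 hr at 37 C.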

In test [5] the target is Cytochrome P450 2D6 (Homo sapiens) (UniProt P10635). Briefly: Cytochrome P450 Family 2 Subfamily D Member 6 (CYP2D6) small molecule antagonists: luciferase reporter qHTS assay (AID 1671196). Also: nearly all actives have a fitted effect of over 50% in size. Also: potency is read from the fitted curve at half-maximal effect. In outline:
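Luminogenic proluciferin substrate, CYP2D6 enzyme; 10 min RT preincubation with compound, NADPH regeneration system added, 1 h RT. Stop/detection reagent, 20 min RT, luminescence read (RLU). Signal proportional to CYP activity.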
For orientation: In a reporter assay the amount or activity of a reporter protein is the signal.

For test [6], the target named is Cytochrome P450 2C9 (Homo sapiens) (UniProt P11712). Briefly: Cytochrome P450 Family 2 Subfamily C Member 9 (CYP2C9) small molecule antagonists: luciferase reporter qHTS assay (AID 1671198). Also: nearly all actives have a fitted effect of over 50% in size. Also: potency is read from the fitted curve at half-maximal effect. In outline:
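P450-Glo proluciferin substrate with CYP2C9 enzyme; 10 min RT preincubation, then NADPH regeneration 1 h at 37C; luciferin detection reagent 20 min RT, luminescence in relative luminescence units.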

The target of test [7] is Cytochrome P450 1A2 (Homo sapiens) (UniProt P05177). The test can be described thus: Cytochrome P450 Family 1 Subfamily A Member 2 (CYP1A2) small molecule antagonists: luciferase reporter qHTS assay (AID 1671199). Also: nearly all actives have a fitted effect of over 50% in size. Also: potency is read from the fitted curve at half-maximal effect. In outline: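 Luminescence readout (relative luminescence units) after luciferin detection reagent, 20 min RT. Preceded by 1 h room-temperature CYP1A2 reaction with NADPH regeneration solution following 10 min compound preincubation with enzyme and proluciferin substrate. Furafylline positive control.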
Chain of Cytochrome P450 1A2 (Homo sapiens) (P05177 whole entry, looked up): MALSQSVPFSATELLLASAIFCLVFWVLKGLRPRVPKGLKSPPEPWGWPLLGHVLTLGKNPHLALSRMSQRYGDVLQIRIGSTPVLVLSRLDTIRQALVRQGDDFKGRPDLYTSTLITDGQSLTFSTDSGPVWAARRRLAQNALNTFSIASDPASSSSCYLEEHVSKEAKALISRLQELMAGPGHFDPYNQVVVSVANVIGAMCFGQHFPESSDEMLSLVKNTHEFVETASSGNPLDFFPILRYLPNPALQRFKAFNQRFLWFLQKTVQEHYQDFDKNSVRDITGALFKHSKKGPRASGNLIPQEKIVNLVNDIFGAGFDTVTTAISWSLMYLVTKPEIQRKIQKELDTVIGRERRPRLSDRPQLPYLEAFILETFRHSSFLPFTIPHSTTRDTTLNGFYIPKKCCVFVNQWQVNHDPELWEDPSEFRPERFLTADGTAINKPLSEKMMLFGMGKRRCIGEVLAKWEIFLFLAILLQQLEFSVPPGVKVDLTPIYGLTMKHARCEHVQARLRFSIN

The target in test [8] is Voltage-gated inwardly rectifying potassium channel KCNH2 (Homo sapiens) (UniProt Q12809). Briefly: Human Ether-a-go-go-Related Gene (hERG) channel small molecule antagonists: fluorescence cell-based qHTS assay (AID 1671200).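 Also: hERG-expressing U2OS cells given a thallium stimulus after FluxOR II dye loading; series mostly up to about 77 µM; nearly all actives have a fitted effect of over 50% in size.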 An outline of the steps: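 Kinetic two-minute fluorescence traces, sampled at 1 s, were collected following thallium stimulus of U2OS cells (1000 per well) that had been cultured overnight at 37 C and loaded with FluxOR II.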
Chain of Voltage-gated inwardly rectifying potassium channel KCNH2 (Homo sapiens) (Q12809 whole entry, looked up): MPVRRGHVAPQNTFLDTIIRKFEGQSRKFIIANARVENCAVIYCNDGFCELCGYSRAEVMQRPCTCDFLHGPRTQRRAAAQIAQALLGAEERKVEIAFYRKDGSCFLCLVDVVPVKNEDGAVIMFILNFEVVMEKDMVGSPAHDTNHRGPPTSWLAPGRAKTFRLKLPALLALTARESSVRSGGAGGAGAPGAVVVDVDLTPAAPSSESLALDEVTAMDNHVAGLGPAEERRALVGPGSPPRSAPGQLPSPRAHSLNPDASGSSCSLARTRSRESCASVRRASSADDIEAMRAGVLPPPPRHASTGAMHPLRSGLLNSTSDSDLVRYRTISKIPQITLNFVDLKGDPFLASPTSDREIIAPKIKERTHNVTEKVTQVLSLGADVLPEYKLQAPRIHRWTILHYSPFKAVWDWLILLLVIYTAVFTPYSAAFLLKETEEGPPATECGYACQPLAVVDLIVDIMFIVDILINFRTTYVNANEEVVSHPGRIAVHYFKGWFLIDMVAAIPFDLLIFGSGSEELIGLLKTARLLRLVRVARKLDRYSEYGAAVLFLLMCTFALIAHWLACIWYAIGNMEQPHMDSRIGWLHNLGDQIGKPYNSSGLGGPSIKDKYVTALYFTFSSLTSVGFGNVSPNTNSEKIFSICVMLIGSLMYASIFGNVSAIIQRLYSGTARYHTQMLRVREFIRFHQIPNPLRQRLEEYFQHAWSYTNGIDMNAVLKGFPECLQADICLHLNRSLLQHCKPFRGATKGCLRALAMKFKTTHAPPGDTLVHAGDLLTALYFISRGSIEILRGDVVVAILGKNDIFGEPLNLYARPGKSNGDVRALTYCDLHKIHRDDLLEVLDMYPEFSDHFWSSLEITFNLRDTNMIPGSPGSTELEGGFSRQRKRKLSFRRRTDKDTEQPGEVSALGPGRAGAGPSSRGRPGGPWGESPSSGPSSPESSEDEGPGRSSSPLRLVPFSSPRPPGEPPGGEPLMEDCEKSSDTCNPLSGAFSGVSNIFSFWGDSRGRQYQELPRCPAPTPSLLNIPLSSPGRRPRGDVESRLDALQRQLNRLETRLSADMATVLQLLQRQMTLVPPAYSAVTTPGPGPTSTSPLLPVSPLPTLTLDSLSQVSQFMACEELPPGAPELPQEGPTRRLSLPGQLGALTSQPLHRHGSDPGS
In general terms: Block of hERG is tested as a sign of cardiac risk.

Test [9] concerns the target Cytochrome P450 3A4 (Homo sapiens) (UniProt P08684). The test can be described thus: Cytochrome P450 Family 3 Subfamily A Member 4 (CYP3A4) small molecule antagonists: luciferase reporter qHTS assay (AID 1671201). An outline of the steps:
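Proluciferin-to-luciferin conversion by CYP3A4, NADPH-regenerated, 1 h RT; luminescence read as RLU. Ketoconazole as control.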

In test [10] the target is Nuclear receptor subfamily 1 group I member 2 (Homo sapiens) (UniProt O75469). Briefly: Human pregnane X receptor (PXR) small molecule agonists, qHTS assay (AID 1346982). Also: nearly all actives have a fitted effect of over 35% in size. An outline of the steps:
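HepG2 PXR-Luc reporter line, 5% charcoal-stripped FBS; 5 hr pre-incubation, compound (DMSO) 24 hr at 37 C/5% CO2; ONE-Glo 30 min RT; luminescence read-out.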

The target in test [11] is Nuclear receptor subfamily 1 group I member 2 (Rattus norvegicus) (UniProt Q9R1A7). Briefly: Rat pregnane X receptor (rPXR) activation by small molecules, qHTS assay (AID 1346983). Also: nearly all actives have a fitted effect of over 20% in size. To be noted: rPXR luciferase reporter cells, One-Glo luminescence, 24 h; max activation: active compounds read high. An outline of the steps: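 Cell-based rPXR activation assay: rPXR cells, 2,000 per well, rested 5hr at 37 C, then exposed to compounds in DMSO for 24 hr at 37 C. Luciferase activity read by One-Glo luminescence after 30 min at room temperature.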
Chain of Nuclear receptor subfamily 1 group I member 2 (Rattus norvegicus) (Q9R1A7 whole entry, looked up): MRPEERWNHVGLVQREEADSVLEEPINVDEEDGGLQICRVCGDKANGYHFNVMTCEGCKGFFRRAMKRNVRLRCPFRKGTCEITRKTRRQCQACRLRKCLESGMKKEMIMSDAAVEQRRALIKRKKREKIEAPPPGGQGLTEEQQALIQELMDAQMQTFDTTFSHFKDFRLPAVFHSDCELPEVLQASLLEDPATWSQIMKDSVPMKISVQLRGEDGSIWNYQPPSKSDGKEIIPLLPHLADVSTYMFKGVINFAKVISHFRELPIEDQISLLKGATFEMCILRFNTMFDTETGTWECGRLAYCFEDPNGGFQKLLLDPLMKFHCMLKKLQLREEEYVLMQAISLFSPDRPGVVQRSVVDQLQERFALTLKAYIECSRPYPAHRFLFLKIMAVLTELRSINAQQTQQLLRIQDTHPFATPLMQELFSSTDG

For test [12], the target named is Nuclear receptor subfamily 1 group I member 2 (Homo sapiens) (UniProt O75469). The test can be described thus: CYP3A4 induction through human pregnane X receptor (PXR) by small molecules, qHTS assay (AID 1346984). Also: nearly all actives have a fitted effect of over 40% in size. An outline of the steps:
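HepG2-derived DPX-2 line carrying PXR plus a CYP3A4-promoter luciferase reporter; cells plated 5 hr, compound-exposed 24 hr at 37C. CYP3A4 activity probed with 3uM (final) Luciferin-IPA for 3hr, then luciferase read after One-Glo.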

Test [13] shares this target. Briefly: Human pregnane X receptor (PXR) activation by small molecules, qHTS assay (AID 1346985). Also: nearly all actives have a fitted effect of over 40% in size. An outline of the steps:
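DPX-2 cells (HepG2 co-transfected with a PXR response element and a CYP3A4-promoter luciferase construct) were seeded at 2,000 per well, rested 5 hr at 37C, then exposed to DMSO-dissolved compounds for 24 hr. Activation was read as luciferase luminescence.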

The target in test [14] is Cytochrome P450 2C19 (Homo sapiens) (UniProt P33261). The test can be described thus: Cytochrome P450 Family 2 Subfamily C Member 19 (CYP2C19) small molecule antagonists: luciferase reporter qHTS assay (AID 1671197). Also: nearly all actives have a fitted effect of over 65% in size. Also: potency is read from the fitted curve at half-maximal effect. An outline of the steps: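 First, compounds are pinned into enzyme-substrate mix and held 10 min at room temperature. Second, NADPH regeneration solution is added and plates incubate 1 h at 37C. Third, detection reagent is added and luminescence read after 20 min.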
Chain of Cytochrome P450 2C19 (Homo sapiens) (P33261 whole entry, looked up): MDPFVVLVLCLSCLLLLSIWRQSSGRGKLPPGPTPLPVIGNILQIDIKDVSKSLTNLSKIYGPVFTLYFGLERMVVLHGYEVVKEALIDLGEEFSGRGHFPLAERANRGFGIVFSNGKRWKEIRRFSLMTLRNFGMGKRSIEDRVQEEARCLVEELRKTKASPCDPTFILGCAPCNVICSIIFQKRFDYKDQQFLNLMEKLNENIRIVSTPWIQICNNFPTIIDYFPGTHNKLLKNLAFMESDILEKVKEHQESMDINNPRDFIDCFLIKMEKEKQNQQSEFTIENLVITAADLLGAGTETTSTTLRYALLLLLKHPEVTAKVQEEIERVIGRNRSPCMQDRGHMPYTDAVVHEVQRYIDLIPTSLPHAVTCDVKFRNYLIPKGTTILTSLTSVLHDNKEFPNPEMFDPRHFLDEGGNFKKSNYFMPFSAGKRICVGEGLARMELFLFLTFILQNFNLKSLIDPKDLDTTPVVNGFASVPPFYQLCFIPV

A number with no mark means an inactive call. Inconclusive results are not listed. The source made the active and inactive calls. Calls follow the shape of the dose curve; as a rule, active = well fitted curve in the direction sought with a large enough effect in the repeat runs; inconclusive = weak or mixed curves; inactive = no such curve, though single readings can be large; an effect the other way counts as inactive or inconclusive.
% is scaled to controls: 0 for no effect and ±100 for the full control effect.

Chain of Cytochrome P450 2C9 (Homo sapiens) (P11712 whole entry, looked up): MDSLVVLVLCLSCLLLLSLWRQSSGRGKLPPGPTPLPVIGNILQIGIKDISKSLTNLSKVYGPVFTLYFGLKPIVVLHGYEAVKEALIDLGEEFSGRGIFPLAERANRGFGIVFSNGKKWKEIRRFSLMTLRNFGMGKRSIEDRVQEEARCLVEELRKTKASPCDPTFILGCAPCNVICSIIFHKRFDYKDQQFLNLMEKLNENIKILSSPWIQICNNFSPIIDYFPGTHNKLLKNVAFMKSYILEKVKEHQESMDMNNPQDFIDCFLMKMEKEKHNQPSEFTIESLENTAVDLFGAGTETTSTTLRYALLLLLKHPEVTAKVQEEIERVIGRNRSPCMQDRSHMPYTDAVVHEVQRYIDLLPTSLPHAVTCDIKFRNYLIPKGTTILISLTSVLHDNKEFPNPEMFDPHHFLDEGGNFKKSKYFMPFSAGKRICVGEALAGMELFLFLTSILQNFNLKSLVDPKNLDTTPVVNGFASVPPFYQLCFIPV
Chain of Cytochrome P450 2D6 (Homo sapiens) (P10635 whole entry, looked up): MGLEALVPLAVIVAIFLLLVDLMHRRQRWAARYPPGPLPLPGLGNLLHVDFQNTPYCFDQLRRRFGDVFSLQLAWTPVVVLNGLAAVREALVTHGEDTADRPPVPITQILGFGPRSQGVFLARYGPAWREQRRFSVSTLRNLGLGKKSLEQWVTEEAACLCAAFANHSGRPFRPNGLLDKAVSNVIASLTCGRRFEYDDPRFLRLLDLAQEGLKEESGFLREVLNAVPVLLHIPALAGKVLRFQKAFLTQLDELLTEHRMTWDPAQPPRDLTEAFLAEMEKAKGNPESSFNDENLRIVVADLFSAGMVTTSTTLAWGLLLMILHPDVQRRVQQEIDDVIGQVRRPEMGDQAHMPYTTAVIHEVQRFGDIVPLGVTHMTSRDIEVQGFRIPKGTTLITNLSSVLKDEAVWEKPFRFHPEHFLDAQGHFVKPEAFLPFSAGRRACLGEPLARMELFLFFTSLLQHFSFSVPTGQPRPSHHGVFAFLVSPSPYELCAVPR
Chain of Cytochrome P450 3A4 (Homo sapiens) (P08684 whole entry, looked up): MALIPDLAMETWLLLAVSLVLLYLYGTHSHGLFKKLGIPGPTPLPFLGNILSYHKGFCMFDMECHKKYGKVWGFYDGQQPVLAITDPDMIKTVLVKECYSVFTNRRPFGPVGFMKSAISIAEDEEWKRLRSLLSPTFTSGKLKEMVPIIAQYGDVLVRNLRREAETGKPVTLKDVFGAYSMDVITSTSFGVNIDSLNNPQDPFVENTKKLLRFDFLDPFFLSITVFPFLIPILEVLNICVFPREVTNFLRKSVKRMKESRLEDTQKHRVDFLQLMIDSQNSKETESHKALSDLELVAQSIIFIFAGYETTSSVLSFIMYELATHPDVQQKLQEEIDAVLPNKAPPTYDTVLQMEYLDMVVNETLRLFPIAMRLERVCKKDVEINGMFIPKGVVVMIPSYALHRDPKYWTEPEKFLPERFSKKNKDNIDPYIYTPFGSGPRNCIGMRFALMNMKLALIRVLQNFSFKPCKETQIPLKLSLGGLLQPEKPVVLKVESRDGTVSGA
Chain of Nuclear receptor subfamily 1 group I member 2 (Homo sapiens) (O75469 whole entry, looked up): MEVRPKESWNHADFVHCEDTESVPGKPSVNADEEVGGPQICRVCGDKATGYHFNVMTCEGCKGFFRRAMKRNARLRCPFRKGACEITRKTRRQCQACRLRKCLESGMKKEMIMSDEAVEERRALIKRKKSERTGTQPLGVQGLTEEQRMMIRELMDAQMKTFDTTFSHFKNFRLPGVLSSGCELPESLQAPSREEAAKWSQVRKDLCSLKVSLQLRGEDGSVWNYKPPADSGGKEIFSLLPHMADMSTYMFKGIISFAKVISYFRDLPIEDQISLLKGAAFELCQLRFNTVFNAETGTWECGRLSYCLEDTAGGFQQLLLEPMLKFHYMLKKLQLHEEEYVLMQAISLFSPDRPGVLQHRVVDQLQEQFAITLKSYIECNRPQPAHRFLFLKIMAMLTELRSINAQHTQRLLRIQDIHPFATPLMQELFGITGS

Regarding `CC1=NN(c2cc(S(=O)(=O)O)ccc2Cl)C(=O)C1N=Nc1ccccc1` (configuration not stated), the call in test [1] and in test [3] was inactive. The Potency in test [2] and in test [4] was 54.5 µM (active) in each case. For the same compound, the Potency entry in test [5], in test [6], in [7], in [8] and in test [9] was “inactive” throughout.

On to `Cc1ncc(COP(=O)(O)O)c(C=O)c1O`, for which the outcome in [1] was inactive. Moreover, the Potency entry in [2], in [4], in [10], in test [12], in [13] and in [5] was “inactive” throughout. The Potency result in test [14], in test [6], in [8] and in test [9] was “inactive” each time. Besides, the max activation in test [11] is -2.51%. The Potency in test [7] is 17.4 µM (active).

Consider `COc1cc(C(=O)OC(COCCC(C)C)CN2CCOCC2)cc(OC)c1OC` (configuration not stated), for which the compound was classed as inactive in test [1] and in [3]. Moreover, the Potency entry in test [2], in [4] and in [7] was “inactive” in each case. Besides, the Potency in [14] is 3.47 µM (active); in [6], 3.09 µM (active).

For the compound `Cc1c(N)c(=O)n(-c2ccccc2)n1C`, the call in [1] and in test [3] was inactive. The Potency result in [2], in [4] and in test [8] was “inactive” throughout.

`O=C1NC(=O)C2CC=CCC12` (configuration not stated): the compound was classed as inactive in test [1] and in [3]. Moreover, the Potency result in test [2], in [4] and in test [8] was “inactive” throughout.

With `C=COCC1CCC(COC=C)CC1` (configuration not stated), the call in test [1] and in test [3] was inactive. Moreover, the Potency entry in [2], in test [4], in [5], in test [6], in [7] and in [8] was “inactive” in each case. Further, the Potency entry in test [9] was “inactive”.

Consider `NC(=O)Cc1cccc2ccccc12`, for which the compound was called inactive in [1] and in test [3]. Further, the Potency result in test [2], in test [4], in test [5], in [14], in test [6] and in test [8] was “inactive” in each case. Further, the Potency entry in [9] was “inactive”.

As to `FB(F)F`, the call in test [1] and in test [3] was inactive. Also, the Potency entry in [2], in test [5], in [6], in test [7] and in test [8] was “inactive” each time.

Turning to `CCOCC(C)O` (configuration not stated), the outcome in [1] and in test [3] was inactive. The Potency result in [2], in [4], in test [14], in test [6], in test [8] and in test [9] was “inactive” each time.

As for `C[N+](C)(CCOc1ccccc1)Cc1cccs1`, the call in test [1] and in test [3] was inactive. Besides, the Potency result in [2], in test [4], in test [14], in test [6] and in test [9] was “inactive” throughout. Besides, the Potency in [5] was 0.195 µM (active).

As for `C[C@H]1C[C@H]2[C@@H]3CCC4=CC(=O)C=C[C@]4(C)[C@H]3C(=O)C[C@]2(C)[C@@]1(O)C(=O)CO`, the call in test [1] and in test [3] was inactive. Also, the Potency result in [2], in test [4], in test [14], in [8] and in test [9] was “inactive” each time. The Potency in test [6] was 13.8 µM (active).

With `NC(=O)N[C@@H](CCC(=O)O)C(=O)O`, the result in test [1] was inactive. The Potency result in test [2], in [4], in [10], in test [12], in test [13] and in test [5] was “inactive” in each case. Also, the Potency entry in test [14], in [6], in test [7] and in test [9] was “inactive” each time. Also, the max activation in [11] is -3.04%.

With `CCN(CC#N)c1cccc(C)c1`, the outcome in test [1] and in test [3] was inactive. Moreover, the Potency entry in [2], in test [4] and in test [9] was “inactive” in each case. Moreover, the values for the Potency in test [14] and in test [7] were 71 µM (active) and 28.3 µM (active), respectively.

Source of the values: PubChem BioAssay (Tox21).
